# Data taken from PubChem BioAssay AID1347069 (National Center for Advancing Translational Sciences (NCATS), 2019).
# Among all 44,000 compounds or so, fewer than 10 were called active. Calls follow the shape of the dose curve; as a rule, active = well fitted inhibition curve with a large enough effect; inconclusive = small, poorly fitted or top-dose-only effect; inactive = flat fitted curve, though single readings scatter. These entries were drawn from the full list. Entries that show only a call come without a potency.
# Molecular target: Tumor susceptibility gene 101 protein (Homo sapiens) (UniProt Q99816)
# Assay: qHTS Validation Assay for Inhibitors of HIV-1 Budding by Blocking the Interaction of PTAP/TSG101: Sytravon Library Screen
# Conditions: Fluorescence polarization, FITC-PTAP peptide/Tsg101, 20 min; series mostly up to 115 µM
# Source text: Stages of the HIV-1 replication cycle, specifically virus assembly and release, provide underexploited targets for the development of novel antiviral inhibitors. The late stages of HIV-1 replication are mediated by the Gag precursor protein, Pr55Gag. Expression of Pr55Gag is both necessary and sufficient for the production of virus-like particles from Gag-expressing cells. The Gag protein hijacks key host proteins involved in endocytic machinery of the host cell to promote endosomal processing and viral budding. The budding process requires a direct interaction between a […] (PTAP) motif in the p6 domain of Gag and the cellular endosomal sorting protein known as Tsg101. In this way, the Gag PTAP motif promotes the host cells to recruit viral particles to the plasma membrane where the new viral particles are released, effectively turning the host cells into viral factories. A fluorescence polarization assay has been developed to quantitatively measure the PTAP-Tsg101 interaction which can be used to screen for inhibitors of this interaction. This assay was run against the NCGC Sytravon Library collection. NIH Molecular Libraries Probe Production Network [MLPCN] NIH Chemical Genomics Center [NCGC] Grant: R03 MH087464-01A1 PI Name: Dr. Eric Freed, NCI
# Two uL of the Tsg101 binding domain in buffer (10 mM HEPES pH 7.5; 0.15 M NaCl, 0.01% Tween 20; 3 mM EDTA;0.1 mM TCEP) was dispensed into Greiner black MB 1536-well plates (final concentration 10 uM). Then, 23 nL of compounds or DMSO were delivered to each well using a pin tool. Finally, 2 uL of a FITC-labeled peptide containing the PTAP motif (1) in the same buffer was dispensed (50 nM final concentration) and the binding was allowed to proceed for 20 min. at r.t. Fluorescent polarization was determined using FITC excitation and polarized emission filters on a Perkin Elmer Envision. Assay cut-off (positive/negative criteria): Actives defined by CRC class, <25 µM; Efficacy <60% inhibition. The total fluorescent intensity from S and P channels will be used to flag fluorescent compounds.
# Sequence of Tumor susceptibility gene 101 protein (Homo sapiens) (Q99816 whole entry, looked up): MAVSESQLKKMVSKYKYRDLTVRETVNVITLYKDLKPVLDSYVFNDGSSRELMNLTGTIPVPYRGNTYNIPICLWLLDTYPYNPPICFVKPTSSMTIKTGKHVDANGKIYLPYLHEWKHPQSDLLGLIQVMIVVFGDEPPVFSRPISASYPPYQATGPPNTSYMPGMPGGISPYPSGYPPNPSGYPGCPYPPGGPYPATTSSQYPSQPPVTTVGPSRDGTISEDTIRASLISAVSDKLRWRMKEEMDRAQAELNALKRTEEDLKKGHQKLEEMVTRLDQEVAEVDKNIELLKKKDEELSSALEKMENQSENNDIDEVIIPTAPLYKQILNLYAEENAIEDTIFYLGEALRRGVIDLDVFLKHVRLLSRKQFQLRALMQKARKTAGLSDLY
row,SMILES,Potency
1,Cc1ccc(C)c(N2CCN(C(c3ccccc3)c3nnc(-c4ccccc4)o3)CC2)c1 (configuration not stated),inactive
2,COc1ccc(-c2cc(-c3ccccc3)nc3c2COc2ccc(Cl)cc2-3)cc1,inactive
3,COc1ccc2c(CNCCc3ccccc3C)c(C(=O)O)n(Cc3ccccc3C)c2c1,inactive
4,COc1ccc(-n2c(SCC(=O)Nc3ccc(Cl)c(C)c3)nc3n[nH]c(C)c3c2=N)cc1,inactive
5,Cc1ccc(-n2nc(C)c3c(C)cc(=O)n(CC(=O)Nc4ccc(C(C)C)cc4)c32)cc1,inactive
6,CC(C)(C)c1ccc(C(=O)Nc2ccc3c(c2)CCCN3C(=O)c2cccs2)cc1,inactive
7,Cc1ccc2c(c1)c1c(c(=O)n(-c3ccccc3)c(=O)n1CC(=O)c1ccc(Cl)cc1)n2C,inactive
8,Cc1ccccc1CNC(=O)CCc1cn(Cc2ccccc2C)c2ccccc12,inactive
9,COc1ccc(CCNC(=O)c2ccc3c(c2)nc(C)n3-c2ccc(Br)cc2)cc1OC,inactive
10,CCCCCn1c(CCCNC(=O)c2ccccc2OC)nc2ccccc21,inactive
11,CCc1nnc(SCc2nc(-c3cccc(C)c3)oc2C)c2cc3sc(C)cc3n12,inactive
12,CSc1cccc(NC(=O)CN2C(=O)CCc3cc(S(=O)(=O)N4CCCCC4)ccc32)c1,inactive
13,CCCCn1cc(S(=O)(=O)c2ccc(OCC)cc2)c(=O)c2cc(OC)c(OC)cc21,inactive
14,CC(C)Cn1c(=O)c2ccccc2n2c(-c3cccc(Cl)c3)nnc12,inactive
15,Cn1c(=O)c2c(ncn2CC(=O)Nc2cccc(C(F)(F)F)c2)n(C)c1=O,inactive
16,COc1ccc(NC(=O)Nc2cccc(-c3noc(C)n3)c2)cc1,inactive
17,COc1ccc(-c2cn3c(C)c(C(=O)Nc4cc(C)cc(C)c4)sc3n2)cc1,inactive
18,Cc1ccc(/C=C(\C#N)C(=O)Nc2cc(C)ccc2C)cc1,inactive
19,COc1ccc(-c2csc(-c3c(N)c(C(=O)c4ccc(OC)c(OC)c4)n4ccccc34)n2)cc1,inactive
20,O=C(COc1ccc(Cl)cc1)N(Cc1ccco1)Cc1ccco1,inactive
21,CCOC(=O)c1cc2c(=O)n3ccccc3nc2n(CC2CCCO2)c1=NC(=O)c1ccccc1F (configuration not stated),inactive
22,Cc1cccc(NC(=O)c2cc3c(C)nn(-c4ccccc4)c3s2)c1,inactive

row,SMILES,Potency
1,COc1ccc(-c2nc3ccc(C(=O)NCc4ccc(C)cc4)cc3nc2-c2ccc(OC)cc2)cc1,inactive
2,COc1ccccc1CNc1nccn(-c2ccc(F)cc2)c1=O,inactive
3,CSc1ccc(C2c3c(oc4ccccc4c3=O)C(=O)N2CCCN2CCOCC2)cc1 (configuration not stated),inactive
4,NS(=O)(=O)c1ccc(NC(=O)COc2ccc(S(=O)(=O)NC3CCCCC3)cc2)cc1,inactive
5,CCC(C(=O)Nc1cccc(Cl)c1C)n1nc(-c2ccc(C)cc2)ccc1=O (configuration not stated),inactive
6,CC1=C(C(=O)OCC2CCCCC2)C(c2c(F)cccc2Cl)CC(=O)N1 (configuration not stated),inactive
7,CCCCN(C)CCCNC(=O)CN1N=C(c2ccc(OC)cc2)CCC1=O,inactive
8,Cc1cccc(NC(=O)N2CCN(C)c3ncccc32)c1C,inactive
9,COc1cccc2c1cc1c(=O)n(CC(=O)N3CCN(c4ccccc4)CC3)nc(C)n12,inactive
10,CC(C)(C)c1ccc(C(=O)N2CCC(c3nc(-c4ccc(S(=O)(=O)N5CCCC5)cc4)no3)CC2)cc1,inactive
11,COc1ccc(-c2nc(Cn3c(=O)cc(C)c4c(C)nn(-c5ccccc5)c43)c(C)o2)cc1OC,inactive
12,O=S(=O)(c1ccc(Br)cc1)c1nnn2c1nc(NC1CCCCCC1)c1sccc12,inactive
13,O=C(C1CCC(Cn2c(=O)c3sccc3n(Cc3ccccc3F)c2=O)CC1)N1CCCCC1 (configuration not stated),inactive
14,CC(=O)Nc1ccc(NC(=O)c2cc3sccc3n2Cc2ccc(F)cc2)cc1,inactive
15,O=C(CCS(=O)(=O)c1ccccc1)N(Cc1cccnc1)c1nc2c(F)cccc2s1,inactive
16,O=C(OCc1cc(=O)n2nc(C3CC3)sc2n1)c1ccccc1Cl,inactive
17,Cc1ccccc1-c1nc2cc(NC(=O)c3cccc(OCCC(C)C)c3)ccc2o1,inactive
18,Cc1ccc(C2c3[nH]c4ccccc4c3CCN2C(=O)c2cccc(C)c2)cc1 (configuration not stated),inactive
19,O=C(Cn1ncc2c3ccccc3n(Cc3ccccc3)c2c1=O)NC1CCCCCC1,inactive
20,CCc1cc2c(-c3ccccc3)cc(=O)oc2c2c1OCN(Cc1ccc(C)cc1)C2,inactive
21,Cc1c(Cl)cccc1-c1ccc(CNCCCSc2nnnn2C)o1,inactive
22,COc1ccc(OC)c(NC(=O)CSC2=Nc3ccccc3C3=NC(CC(=O)NCc4ccc(F)cc4)C(=O)N23)c1 (configuration not stated),inactive

row,SMILES,Potency
1,COc1ccccc1OCC(=O)Nc1nnc2n1CCS2,inactive
2,CCCN(CCC)CCCNC(=O)Cn1cc2c(n1)-c1c(oc(C(=O)N3CCCC3)c1C)CC2,inactive
3,CCOC(=O)C1CCN(c2nc3c(S(=O)(=O)c4ccc(CC)cc4)nnn3c3ccc(Cl)cc23)CC1,inactive
4,COc1cc(Cl)c(C)cc1NC(=O)CCc1nc2cccnc2n1Cc1cccs1,inactive
5,O=C(c1ccc2c(c1)N(Cc1ccccc1)C(=O)c1ccccc1S2(=O)=O)N1CCC(Cc2ccccc2)CC1,inactive
6,COc1cccc(Cn2c(SCc3ccc(C(=O)N4CCC(C)CC4)cc3)nc3ccncc32)c1,inactive
7,CCc1nn(CCCC(=O)NCc2ccccc2OC)c(=O)c2cc3occc3n12,inactive
8,Cc1cc2c(cc1C)C(c1cccc(OC(C)C)c1)CC(=O)N2 (configuration not stated),inactive
9,Fc1ccc(-c2nn(-c3ccccc3Cl)c3c2cnc2ccccc23)cc1,inactive
10,Cc1cc(C)cc(NC(=O)c2cnc3sc(N4CCCC4)nn3c2=O)c1,inactive
11,COC(=O)c1ccc(NC(=O)c2cnn(-c3ccc(Cl)cc3)c2C2CCN(C(=O)OC(C)(C)C)CC2)cc1,inactive
12,COc1cccc(N=C2SC(C(=O)Nc3cccc(Cl)c3)CC(=O)N2C)c1 (configuration not stated),inactive
13,Cc1cccc(Cc2c(C)nc3nc(SCc4ccccc4Cl)nn3c2C)c1,inactive
14,Cn1c(=O)sc2cc(NS(=O)(=O)c3ccc(C(C)(C)C)cc3)ccc21,inactive
15,CCC(=O)N1CCc2cc(Br)cc(S(=O)(=O)Nc3ccc(C)cc3C)c21,inactive
16,CNC(=O)c1ccc(-c2nc(CN3CCc4ccccc43)c(C)o2)cc1,inactive
17,CCOc1ccccc1CNC(=O)c1ccc2c(c1)nc1n2CCC(C)C1 (configuration not stated),inactive
18,Cc1ccc2oc(=O)c3cnn(CC(=O)N4CCN(c5cccc(Cl)c5)CC4)c3c2c1,inactive
19,CN(Cc1ccccc1)c1ncnc2onc(-c3ccc(F)cc3)c12,inactive
20,CCc1ccc(NC(=O)c2cnc3c(-c4ccccc4)c(C)nn3c2C)cc1,inactive
21,Cc1ccc(-c2nn3c(=O)cc(CN4CCN(S(=O)(=O)c5ccc(Cl)cc5)CC4)nc3s2)cc1,inactive
22,Cc1cc(OC(C)C(=O)Nc2sc3c(c2C(N)=O)CCCC3)ccc1Cl (configuration not stated),inactive

row,SMILES,Potency
1,O=C(CSc1nc2ccccc2nc1Cc1ccccc1)N1CCCCC1,inactive
2,CCCCOC(=O)/C(C#N)=C/c1ccc(-c2cccc(C(F)(F)F)c2)o1,inactive
3,CCOc1ccccc1C(=O)Nc1ccc(S(=O)(=O)N2CCCCC2c2cccnc2)cc1 (configuration not stated),inactive
4,CCN1CCN(C(c2ccc(C)cc2)c2c(O)cc(C)n(Cc3ccco3)c2=O)CC1 (configuration not stated),inactive
5,COc1ccccc1-n1c(-c2ccc(C)cc2)cn2c3c(=O)n(C)c(=O)n(C)c3nc12,inactive
6,Cc1ccc(NC(=O)CN2C(=O)CC(C)Sc3ccccc32)c(C)c1 (configuration not stated),inactive
7,CCCCNC(=O)C1CCCN(c2nnc(C)c3c(C)n(-c4ccc(Cl)cc4)nc23)C1 (configuration not stated),inactive
8,Cc1csc2nc(COC(=O)c3ccccc3NC(=O)c3ccccc3Cl)cc(=O)n12,inactive
9,Cc1ccccc1-c1nc2scc(CCNC(=O)C(=O)Nc3ccc(F)cc3F)n2n1,inactive
10,Cc1cccc(C(C)C)c1NC(=O)C(NS(=O)(=O)c1cccc2nsnc12)c1ccccc1 (configuration not stated),inactive
11,Cc1oc(C)c2c(=O)cc(-c3ccc4c(c3)OCO4)cc(OC(=O)c3ccc(Cl)cc3)c12,inactive
12,Cc1cccc(NC(=O)c2ccc(F)c(S(=O)(=O)N(C)C3CCCCC3)c2)c1,inactive
13,COc1cccc(CNC(=O)c2ccc3c(Cl)c4c(nc3c2)CCCC4)c1,inactive
14,CCN1CCN(CCCNC(=O)c2ccc3c(c2)sc2nc(-c4ccc(OC)cc4)cn23)CC1,inactive
15,CCOC(=O)c1c(C)oc2ccc(N(C(=O)c3ccncc3)S(=O)(=O)c3ccc(CC)cc3)cc12,inactive
16,COc1ccc(Cn2c(=O)n(-c3ccccc3C)c(=O)c3c4c(sc32)CN(C(C)=O)CC4)cc1,inactive
17,O=C(O)c1ccc(Nc2nc(-c3ccccc3)c3cc(Br)ccc3n2)cc1,inactive
18,O=C(CSCc1cnn(-c2ccccc2)c1-n1cccc1)NCc1ccc(Cl)cc1,inactive
19,Cc1ccc(NC(=O)Cc2ccc(NC(=O)N3CCCCc4ccccc43)cc2)cc1,inactive
20,COc1ccccc1CNc1nc2ccc(Cl)cc2n2cnnc12,inactive
21,Cc1oc(-c2ccccc2)nc1Cn1c(SCc2cccc(C(F)(F)F)c2)nc2cccnc21,inactive
22,Cc1ccc(CCNC(=O)c2ccc3c(c2)N(Cc2cc(C)ccc2C)C(=O)c2ccccc2S3=O)cc1 (configuration not stated),inactive

row,SMILES,Potency
1,CCCCn1c(=O)c2oc3ccccc3c2n(CC(=O)Nc2ccccc2OC)c1=O,inactive
2,CCCn1c(NCc2ccccc2F)nc2ccccc21,inactive
3,Cc1cccc(CNS(=O)(=O)c2ccc(-c3cnc(C4CC4)o3)cc2)c1,inactive
4,COc1cc(NC(=O)CSc2nc3nc(C)c(Cc4ccc(C)cc4)c(C)n3n2)cc(OC)c1OC,inactive
5,CCn1c(C)c(C)c2cc(C(=O)NCCc3cc(OC)ccc3OC)ccc21,inactive
6,O=C(Nc1cc(Cl)cc(Cl)c1)c1ccc2c(c1)N(Cc1cccc(Cl)c1)C(=O)c1ccccc1S2=O (configuration not stated),inactive
7,CCOC(=O)C1CCCN(C(=O)c2ccc(-n3ccc4ccccc43)s2)C1 (configuration not stated),inactive
8,CCN(CC)S(=O)(=O)c1ccc(C(=O)N=c2sc3cccc(OC)c3n2C)cc1,inactive
9,CC(C)c1ccc(OCC(=O)N(Cc2ccc(N(C)C)cc2)C2CCS(=O)(=O)C2)cc1 (configuration not stated),inactive
10,Cc1ccc(NC(=O)c2ccc3[nH]c(C)cc(=O)c3c2)c(C)c1,inactive
11,Cc1cccc(N(C)C(=O)CS(=O)(=O)c2cccc3nsnc23)c1,inactive
12,Cc1cc(C)c2sc(NC(=O)c3ccc(S(=O)(=O)N4CCCC4)cc3)nc2c1,inactive
13,O=C(Nc1ccc(Oc2ccccc2)cc1)C1CCN(S(=O)(=O)c2ccc(Cl)cc2)CC1,inactive
14,CC1CCC(N2CC(=O)N(CCC3=CCCCC3)C(c3ccc(F)cc3)C2=O)CC1 (configuration not stated),inactive
15,CC(C)c1ccc(S(=O)(=O)Nc2ccc(O)c(Sc3nc4ccccc4s3)c2)cc1,inactive
16,Cc1oc2ccc(O)c(CN3CCCCC3)c2c1C(=O)Nc1cccc(C(F)(F)F)c1,inactive
17,CC(C)Cn1c(C2CC(=O)N(c3ccccc3Cl)C2)nc2ccccc21 (configuration not stated),inactive
18,CCOc1ccccc1CNC(=O)c1ccc(-n2c(C)cc3c2CCC(C)C3)cc1 (configuration not stated),inactive
19,COc1ccc(NC(=O)Cn2cc(C(=O)c3ccncc3)c(=O)c3cc(C)ccc32)cc1Cl,inactive
